{
  "source": "the supplement of paper PMC10849652",
  "note": "Targets with a hit are over-represented here; the source holds about 8,800 in all. About 0.5% of all pairs of compound and target were hits. Unmarked numbers belong to inactive results.",
  "data": [
    {"compound": "CC(C)C1=C2N=C(C=C(N2N=C1)NCC3=CC=CC=C3)NCCCCCCN", "assay": "log2 fold change, soluble protein after heating vs DMSO (PISA); higher = thermal stabilisation; K562 lysate, 10 uM; active = over 0.2 and 3.5 SD of the protein, either way, in both replicates (recomputed)", "procedure,_shortened": "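Values give the log-two fold change in thermal stability against solvent controls, from duplicates. Crude K562 extract at 1 mg/mL protein, made by dounce homogenisation in PBS pH 7.4 with 1 mM MgCl2, was treated with 10 μM compound for 30 min. After 3 min heating across 48°C-58°C, aliquots were pooled, adjusted to 0.5% NP-40 at 4°C and centrifuged at 21,000xg for 90 min. The supernatant was measured by TMTpro 16plex LC-MS/MS with channel sums equalised.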", "values": [
      {"target": "USP9X (UniProt Q93008)", "sequence (Q93008 whole entry, looked up)": "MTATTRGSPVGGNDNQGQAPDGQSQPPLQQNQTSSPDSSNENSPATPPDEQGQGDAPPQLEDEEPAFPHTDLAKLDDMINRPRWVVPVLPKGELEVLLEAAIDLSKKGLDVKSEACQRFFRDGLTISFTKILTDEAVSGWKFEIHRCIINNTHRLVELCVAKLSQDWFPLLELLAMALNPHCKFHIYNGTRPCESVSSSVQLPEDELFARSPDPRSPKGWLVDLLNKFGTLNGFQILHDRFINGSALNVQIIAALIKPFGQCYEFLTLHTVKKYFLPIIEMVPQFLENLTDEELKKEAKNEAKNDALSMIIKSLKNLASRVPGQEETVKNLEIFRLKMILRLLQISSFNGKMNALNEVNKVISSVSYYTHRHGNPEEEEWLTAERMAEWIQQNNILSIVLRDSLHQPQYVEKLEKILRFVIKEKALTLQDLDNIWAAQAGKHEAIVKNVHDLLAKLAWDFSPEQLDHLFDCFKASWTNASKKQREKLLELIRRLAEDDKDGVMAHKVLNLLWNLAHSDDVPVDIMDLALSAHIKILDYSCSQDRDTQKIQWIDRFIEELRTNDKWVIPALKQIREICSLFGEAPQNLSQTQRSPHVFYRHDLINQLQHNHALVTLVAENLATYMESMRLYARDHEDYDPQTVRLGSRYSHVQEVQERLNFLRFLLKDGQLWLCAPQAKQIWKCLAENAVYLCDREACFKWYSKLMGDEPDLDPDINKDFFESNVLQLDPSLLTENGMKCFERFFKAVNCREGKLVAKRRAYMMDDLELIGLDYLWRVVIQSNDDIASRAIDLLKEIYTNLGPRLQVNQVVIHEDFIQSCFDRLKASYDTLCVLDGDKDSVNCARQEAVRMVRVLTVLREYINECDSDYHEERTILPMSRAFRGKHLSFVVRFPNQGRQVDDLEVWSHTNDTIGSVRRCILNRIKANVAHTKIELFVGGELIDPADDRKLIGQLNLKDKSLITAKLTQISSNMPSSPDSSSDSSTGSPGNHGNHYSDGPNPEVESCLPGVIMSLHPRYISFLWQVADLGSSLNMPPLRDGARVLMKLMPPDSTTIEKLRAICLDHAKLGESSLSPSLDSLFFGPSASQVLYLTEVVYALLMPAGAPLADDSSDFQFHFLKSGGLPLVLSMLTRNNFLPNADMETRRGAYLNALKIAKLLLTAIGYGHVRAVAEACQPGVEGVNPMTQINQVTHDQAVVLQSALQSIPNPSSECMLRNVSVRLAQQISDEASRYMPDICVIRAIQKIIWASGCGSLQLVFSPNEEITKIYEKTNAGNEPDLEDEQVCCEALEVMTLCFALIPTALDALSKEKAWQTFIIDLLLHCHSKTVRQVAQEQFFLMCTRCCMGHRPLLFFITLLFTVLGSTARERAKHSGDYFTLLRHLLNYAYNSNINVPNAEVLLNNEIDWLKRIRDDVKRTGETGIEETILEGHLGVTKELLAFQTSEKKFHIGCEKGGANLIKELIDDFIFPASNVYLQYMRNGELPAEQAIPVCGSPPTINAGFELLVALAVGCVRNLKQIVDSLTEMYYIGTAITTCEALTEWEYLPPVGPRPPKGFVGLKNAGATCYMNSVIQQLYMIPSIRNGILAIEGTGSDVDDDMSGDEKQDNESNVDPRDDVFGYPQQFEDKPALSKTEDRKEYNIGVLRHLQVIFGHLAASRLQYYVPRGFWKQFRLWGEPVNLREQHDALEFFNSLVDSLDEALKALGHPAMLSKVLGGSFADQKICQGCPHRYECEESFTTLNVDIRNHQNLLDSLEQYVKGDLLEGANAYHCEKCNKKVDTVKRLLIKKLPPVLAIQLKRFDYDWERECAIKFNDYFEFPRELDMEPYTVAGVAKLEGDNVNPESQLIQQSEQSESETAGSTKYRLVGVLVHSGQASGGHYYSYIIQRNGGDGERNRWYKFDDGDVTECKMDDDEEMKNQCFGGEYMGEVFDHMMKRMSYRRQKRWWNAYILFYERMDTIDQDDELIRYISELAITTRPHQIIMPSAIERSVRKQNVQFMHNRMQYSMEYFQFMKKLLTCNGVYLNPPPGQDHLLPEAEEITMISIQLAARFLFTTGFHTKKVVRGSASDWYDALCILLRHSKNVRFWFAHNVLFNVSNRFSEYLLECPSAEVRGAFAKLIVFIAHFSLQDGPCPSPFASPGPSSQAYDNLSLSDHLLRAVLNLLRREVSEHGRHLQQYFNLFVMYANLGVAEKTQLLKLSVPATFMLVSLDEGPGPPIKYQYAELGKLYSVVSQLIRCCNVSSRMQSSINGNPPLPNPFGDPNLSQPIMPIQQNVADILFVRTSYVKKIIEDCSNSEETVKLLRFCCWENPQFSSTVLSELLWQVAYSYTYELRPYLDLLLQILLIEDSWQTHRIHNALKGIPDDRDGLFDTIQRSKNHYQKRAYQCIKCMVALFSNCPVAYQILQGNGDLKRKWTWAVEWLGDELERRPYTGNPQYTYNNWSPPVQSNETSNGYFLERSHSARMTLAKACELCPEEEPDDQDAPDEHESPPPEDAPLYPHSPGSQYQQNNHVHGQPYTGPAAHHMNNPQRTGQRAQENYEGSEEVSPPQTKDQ", "log2 fold change": -0.032},
      {"target": "ZMYM1 (UniProt Q5SVZ6)", "log2 fold change": -0.022},
      {"target": "ZNF598 isoform 3 (UniProt Q86UK7)", "log2 fold change": 0.013},
      {"target": "VAV1 (UniProt P15498)", "log2 fold change": 0.009},
      {"target": "WDR7 (UniProt Q9Y4E6)", "log2 fold change": -0.03},
      {"target": "VPS11 (UniProt Q9H270)", "log2 fold change": 0.001},
      {"target": "ZNF318 (UniProt Q5VUA4)", "log2 fold change": 0.014},
      {"target": "VAC14 (UniProt Q08AM6)", "log2 fold change": 0.002},
      {"target": "VPS41 (UniProt P49754)", "sequence (P49754 whole entry, looked up)": "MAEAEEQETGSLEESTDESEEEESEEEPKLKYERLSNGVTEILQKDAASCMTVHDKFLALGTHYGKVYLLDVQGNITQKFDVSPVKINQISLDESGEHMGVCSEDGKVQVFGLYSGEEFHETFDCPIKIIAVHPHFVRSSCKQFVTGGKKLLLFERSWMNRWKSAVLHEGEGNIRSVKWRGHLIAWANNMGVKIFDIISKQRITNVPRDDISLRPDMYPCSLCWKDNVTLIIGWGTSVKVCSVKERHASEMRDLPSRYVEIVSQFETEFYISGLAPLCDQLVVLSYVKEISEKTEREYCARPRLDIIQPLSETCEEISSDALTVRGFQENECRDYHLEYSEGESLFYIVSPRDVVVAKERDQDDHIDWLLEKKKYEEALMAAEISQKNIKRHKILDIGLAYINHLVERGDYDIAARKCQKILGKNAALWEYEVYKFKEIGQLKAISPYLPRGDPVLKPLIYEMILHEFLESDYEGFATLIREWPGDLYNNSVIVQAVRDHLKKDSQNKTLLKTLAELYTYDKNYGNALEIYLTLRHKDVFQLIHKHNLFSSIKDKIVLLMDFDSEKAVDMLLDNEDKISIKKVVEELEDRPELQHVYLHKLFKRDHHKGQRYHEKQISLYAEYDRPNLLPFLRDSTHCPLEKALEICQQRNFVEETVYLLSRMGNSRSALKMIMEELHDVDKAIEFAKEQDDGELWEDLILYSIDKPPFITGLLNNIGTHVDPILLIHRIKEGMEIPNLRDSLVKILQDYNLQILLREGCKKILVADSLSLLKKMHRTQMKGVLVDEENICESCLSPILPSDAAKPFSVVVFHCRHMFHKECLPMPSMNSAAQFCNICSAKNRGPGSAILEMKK", "log2 fold change": 0.003},
      {"target": "ZNHIT6 (UniProt Q9NWK9)", "sequence (Q9NWK9 whole entry, looked up)": "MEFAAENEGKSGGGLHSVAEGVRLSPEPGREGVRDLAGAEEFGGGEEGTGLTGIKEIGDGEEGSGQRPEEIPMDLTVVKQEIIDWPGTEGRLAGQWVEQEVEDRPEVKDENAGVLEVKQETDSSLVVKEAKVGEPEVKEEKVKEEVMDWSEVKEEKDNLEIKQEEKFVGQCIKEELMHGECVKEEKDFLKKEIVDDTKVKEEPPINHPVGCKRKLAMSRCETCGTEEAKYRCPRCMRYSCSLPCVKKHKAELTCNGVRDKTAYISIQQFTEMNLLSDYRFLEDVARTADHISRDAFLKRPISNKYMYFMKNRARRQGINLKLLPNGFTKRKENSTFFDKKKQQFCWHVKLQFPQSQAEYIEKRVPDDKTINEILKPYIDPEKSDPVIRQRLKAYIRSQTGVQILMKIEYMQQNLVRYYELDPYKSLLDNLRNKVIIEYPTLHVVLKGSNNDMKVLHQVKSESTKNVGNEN", "log2 fold change": 0.001},
      {"target": "ZZEF1 (UniProt O43149)", "log2 fold change": -0.014},
      {"target": "VPS16 (UniProt Q9H269)", "log2 fold change": -0.014},
      {"target": "ZHX1 (UniProt Q9UKY1)", "log2 fold change": 0.127},
      {"target": "ZC3H13 (UniProt Q5T200)", "log2 fold change": 0.058},
      {"target": "VRK1 (UniProt Q99986)", "log2 fold change": -0.008},
      {"target": "VPS54 (UniProt Q9P1Q0)", "log2 fold change": -0.004},
      {"target": "WDR45 isoform 2 (UniProt Q9Y484)", "log2 fold change": -0.008},
      {"target": "XAB2 (UniProt Q9HCS7)", "log2 fold change": -0.011},
      {"target": "YTHDF3 (UniProt Q7Z739)", "log2 fold change": 0.008},
      {"target": "XPO6 (UniProt Q96QU8)", "sequence (Q96QU8 whole entry, looked up)": "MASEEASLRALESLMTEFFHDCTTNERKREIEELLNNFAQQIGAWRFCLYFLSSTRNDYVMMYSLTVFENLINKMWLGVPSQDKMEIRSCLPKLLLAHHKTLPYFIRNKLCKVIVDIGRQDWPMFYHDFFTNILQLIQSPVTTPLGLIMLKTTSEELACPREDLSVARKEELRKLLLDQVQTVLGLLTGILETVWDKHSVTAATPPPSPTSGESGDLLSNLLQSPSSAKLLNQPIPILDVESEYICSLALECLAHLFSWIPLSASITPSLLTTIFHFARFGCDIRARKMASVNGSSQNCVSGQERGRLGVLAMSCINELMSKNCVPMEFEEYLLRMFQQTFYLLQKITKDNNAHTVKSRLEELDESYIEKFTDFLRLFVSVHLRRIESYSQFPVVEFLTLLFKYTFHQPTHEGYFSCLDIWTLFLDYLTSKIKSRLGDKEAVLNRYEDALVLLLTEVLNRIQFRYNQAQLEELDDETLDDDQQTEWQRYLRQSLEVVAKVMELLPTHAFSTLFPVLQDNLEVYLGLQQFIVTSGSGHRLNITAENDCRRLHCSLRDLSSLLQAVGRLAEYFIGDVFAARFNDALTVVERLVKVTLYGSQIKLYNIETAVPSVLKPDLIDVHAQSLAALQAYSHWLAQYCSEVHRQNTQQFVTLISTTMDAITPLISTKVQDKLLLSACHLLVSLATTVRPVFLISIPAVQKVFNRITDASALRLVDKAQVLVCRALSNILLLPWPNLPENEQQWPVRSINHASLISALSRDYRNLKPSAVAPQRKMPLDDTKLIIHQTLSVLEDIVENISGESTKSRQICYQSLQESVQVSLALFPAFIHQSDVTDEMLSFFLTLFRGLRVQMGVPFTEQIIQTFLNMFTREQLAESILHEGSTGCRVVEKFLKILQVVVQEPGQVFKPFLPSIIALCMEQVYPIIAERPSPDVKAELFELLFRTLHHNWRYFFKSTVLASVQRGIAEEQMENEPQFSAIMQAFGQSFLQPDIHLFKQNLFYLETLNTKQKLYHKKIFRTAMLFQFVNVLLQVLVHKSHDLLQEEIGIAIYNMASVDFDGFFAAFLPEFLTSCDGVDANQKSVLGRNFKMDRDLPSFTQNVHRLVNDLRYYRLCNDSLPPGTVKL", "log2 fold change": -0.033},
      {"target": "WRB (UniProt O00258)", "log2 fold change": -0.024},
      {"target": "XPOT (UniProt O43592)", "log2 fold change": -0.014},
      {"target": "VPS18 (UniProt Q9P253)", "log2 fold change": -0.022}
    ]}
  ]
}
